A selection: hits, their analogues and other compounds. The true share with any hit is near 12%.
BAZ2B block: inhibitors of human BAZ2B bromodomain; Q9UIF8; AlphaScreen BAZ2B-H3K14Ac peptide displacement; Potency, µM (highest dose often 114 µM), inactives show top-dose activity change, negative = inhibition, usual class: inhibitors; hit rate 4.4% among 360,000; further: on the % scale 0 is the no-effect control and ±100 the full control effect; nearly all actives have a fitted effect of over 60% in size
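Protein-peptide AlphaScreen: BAZ2B 50 nM, b-H3K14Ac 50 nM, 1x PBS pH 7.4 + 0.01% Tween-20. Preincubation 30 min RT; cpd 30 min RT (top 110 uM); beads 20 min RT, light-protected.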
JMJD2A Tudor inh: JMJD2A Tudor domain (human) inhibition; Potency, µM (highest dose often 114 µM), for inactives: top-dose activity change, negative = inhibition, hits mostly inhibitors; AlphaScreen JMJD2A-Tudor / H3K4me3 peptide binding; hit rate 4.4% among 390,000; O75164; further: on the % scale 0 is the no-effect control and ±100 the full control effect; nearly all actives have a fitted effect of over 50% in size
G9a block: inhibitors of human histone lysine methyltransferase G9a | Potency, µM (series often up to 102 µM), inactives show at the highest dose activity, negative = inhibition, actives largely listed as inhibitors | hit rate 8.8% among 350,000 | G9a H3K9 monomethylation, AlphaScreen, 2 h; further: on the % scale 0 is the no-effect control and ±100 the full control effect; nearly all actives have a fitted effect of over 75% in size
Target sequence (Q96KQ7 913-1193 limits assumed): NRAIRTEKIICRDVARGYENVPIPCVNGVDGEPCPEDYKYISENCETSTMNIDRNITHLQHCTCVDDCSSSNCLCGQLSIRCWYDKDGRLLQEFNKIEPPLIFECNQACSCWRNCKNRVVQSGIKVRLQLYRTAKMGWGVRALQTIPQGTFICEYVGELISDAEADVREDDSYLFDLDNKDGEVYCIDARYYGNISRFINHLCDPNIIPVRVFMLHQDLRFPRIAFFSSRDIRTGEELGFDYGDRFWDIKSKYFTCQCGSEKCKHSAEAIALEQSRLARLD
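Signal arises when biotinylated H3K9 peptide, once monomethylated, bridges streptavidin donor and antibody-captured acceptor beads. Enzyme at 20 nM was preincubated 15 min with test compounds; peptide 500 nM and SAM 20 uM then reacted for 2 h.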
L3MBTL1 block: inhibitors of human L3MBTL1; Q9Y468; AlphaScreen L3MBTL1–H3K9me1 peptide binding; Potency, µM (titrated, usually from 57.1 µM), inactives show top-dose activity, negative = inhibition, hits mostly inhibitors; hit rate 0.66% among 230,000; AID 485360; further: on the % scale 0 is the no-effect control and ±100 the full control effect; nearly all actives have a fitted effect of over 60% in size
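Read-out is AlphaScreen signal from streptavidin donor and nickel chelate acceptor beads (10 ug/mL final each) bridging L3MBTL1 (50 nM) and biotinylated K9-monomethylated H3(1-15) peptide (75 nM), after 30 min compound exposure at room temperature.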
Sfp PPTase inh: Sfp phosphopantetheinyl transferase inhibition | Potency, µM, without a hit: largest response in the series, negative = inhibition, usual class: inhibitors | Biochemical Sfp PPTase activity, qHTS | AID 1490 | Q9F4F7 | hit rate 3.5% among 310,000;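 further: the enzyme is Sfp with the accession as filed and its product quenches rhodamine fluorescence; 0% = enzyme reaction without inhibitor and -100% = no enzyme wells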
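Buffer: 50 mM Hepes-Na pH 7.6, 10 mM MgCl2, 0.01% Nonidet P-40, 0.01% BSA. Enzyme 15 nM, pre-exposed to compound 15 min; substrates then added and fluorescence change tracked over 30 min.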
HP1b binding inh: blocks HP1-beta chromodomain binding to methylated histone tails; hit rate 0.56% among 390,000; AlphaScreen HP1-beta / biotin-H3K9me3 peptide binding; P83916; AID 540317; Potency, µM (series often up to 114 µM), for inactives: at the highest dose activity change, negative = inhibition, most hits filed as inhibitors; further: nearly all actives have a fitted effect of over 70% in size
Target sequence (P83916 whole entry, looked up): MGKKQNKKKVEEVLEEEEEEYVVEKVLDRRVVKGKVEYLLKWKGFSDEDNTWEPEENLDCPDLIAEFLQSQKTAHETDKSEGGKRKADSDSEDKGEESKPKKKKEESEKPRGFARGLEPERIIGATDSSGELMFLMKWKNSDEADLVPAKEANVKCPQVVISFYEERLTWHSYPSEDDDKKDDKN
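HP1-beta protein (50 nM final) preincubated 30 min at room temperature with biotinylated H3(1-18)K9me3 peptide (50 nM) in PBS pH 7.4, 0.01% Tween-20, then compound added for 30 min. AlphaScreen streptavidin donor/nickel chelate acceptor beads (10 ug/mL final), 30 min dark, luminescence read.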
Numbers without * were called inactive; ? = inconclusive; . = no result shown; ! = not active in a repeat; [ ] = dose if it differs, or a comment. The call rests on the fitted dose curve; in most records, active means well fitted curve in the direction sought with a large enough effect; inconclusive means small, poorly fitted or top-dose-only effect, or another doubt; inactive means no such curve, though single readings can be large; an effect the other way counts as inactive or inconclusive. Potency means the concentration at half of the fitted maximal effect.

SMILES	BAZ2B block	JMJD2A Tudor inh	G9a block	L3MBTL1 block	Sfp PPTase inh	HP1b binding inh
CCOC(=O)c1c(NC(=O)CC)sc2c1CCN(Cc1ccccc1)C2	-5%	-32%	.	-3%	-18%	12%
CC(=O)Nc1ccc(Oc2cc(NC(C)=O)cc([N+](=O)[O-])c2)cc1	-14%	18µM*	2%	2%	16%	?
Cc1ccc(C(=O)CSc2nnc(-c3cccs3)n2C)o1	9%	-1%	50µM*	.	-4%	38%
COc1cc2c(cc1OC)CN(Cc1cccs1)CC2	-39%	3.2µM*	?	6%	-23%	?
COC(=O)C1CCN(C(=O)c2cc(S(=O)(=O)N3CCCCC3)ccc2Cl)CC1	-5%	-11%	-5%[59 µM]	2%	.	25%
CC(C)(C)OC(=O)N1CCC(NC(=O)c2nc[nH]c2C(=O)N2CCc3ccccc3C2)CC1	56µM*	-27%	-2%[0.501 µM]	-18%	.	28%
CCc1nn(-c2ccccc2)c2nc(-c3cccc(OC)c3)c3cc(OC)c(OC)cc3c12	3%	-15%	11%[59 µM]	.	.	-8%
COc1ccc(-c2nc3ncccn3c2Nc2ccccc2)cc1	-32%	0%	-8%	-22%	5%	28%
COC(=O)C1=C(C)NC(=O)/C1=C\c1cc(C)n(-c2cccc(C)c2)c1C	40µM*	45µM*	-2%[12.7 µM]	.	?	20µM*
CCOC(=O)C1CCN(C(=O)Cc2ccccc2OC)CC1	-13%	-5%	-13%	.	2%	17%
CCn1c(=O)cc(OCC(=O)NCc2ccccc2Cl)c2ccccc21	-2%	-8%	?	.	.	44%
CCNC(=O)C1CC(=O)N(Cc2ccc(F)cc2)C(=Nc2ccc(OC)cc2)S1 (stereo not given)	6%	-5%	16%[59 µM]	5%	9%	29%
O=C(O/N=C/c1ccc(Cl)cc1)C1CCCCC1	13%	16%	40%	.	16%	47%
O=C(Nc1ccc2oc(-c3cccnc3)nc2c1)c1cccnc1	11%	-6%	3%[59 µM]	-4%	20%	33%
CNS(=O)(=O)c1cccc(C(=O)OCC(=O)C23CC4CC(CC(C4)C2)C3)c1	-12%	-26%	?	.	?	18%
CN(C)c1ccc(C=C2SC(=S)NC2=O)cc1	.	?	.	.	.	-10%[57 µM]
COc1c(C)cccc1C(=O)Nc1ccc(OCC(=O)N2CCOCC2)cc1C	56µM*	-3%	-7%	.	-1%	45%
CCOC(=O)c1c(-c2ccccc2)csc1NC(=O)c1cc2ccccc2oc1=O	-9%	-16%	4%[59 µM]	-3%	4%	6%
CCc1ccc(NC(=O)N2CCC(N3CCN(Cc4ccc(C)cc4)C(=O)C3=O)CC2)cc1	1%	-15%	17%[59 µM]	.	.	51%
CC(NC(=O)/C(=C\c1cccc([N+](=O)[O-])c1)NC(=O)c1ccco1)C(=O)O (stereo not given)	?	-17%	28%[0.501 µM]	-6%	79µM*	34%
O=C(CSc1ncnc2c1nnn2Cc1ccccc1F)NCC1CCCO1 (stereo not given)	-4%	-12%	51%	.	0%	33%
Cc1ccccc1NC(=S)C1=C(O)c2sccc2N(C)S1(=O)=O	?	?	22µM*	.	56µM*	2%
N#CN=c1snc(-c2ccccc2)n1-c1ccc(Cl)cc1	.	-6%[57.1 µM]	.	.	.	24%[57 µM]
Cc1ccc(S(=O)(=O)N(C)C)cc1NC(=S)Nc1ccc2[nH]c(=O)[nH]c2c1	.	-23%	?	6%	?	9%
COC(=O)C1=C(C)N(Cc2cccnc2)C(=O)C1	2%	-20%	14µM*	11%	0%	32%
SMILES	BAZ2B block	JMJD2A Tudor inh	G9a block	L3MBTL1 block	Sfp PPTase inh	HP1b binding inh
O=C1CC(c2ccco2)CC2=C1C(c1cccnc1)n1nc(C(F)(F)F)nc1N2 (stereo not given)	.	?	.	.	.	-14%
C(=N\N1CCN(Cc2ccccc2)CC1)/c1cccnc1	-25%	-14%	?	-14%	6%	17%
CN(C)c1ccc(O)c2c1C[C@H]1C[C@H]3[C@@H](N(C)C)C(=O)C(C(N)=O)=C(O)[C@]3(O)C(=O)C1=C2O	.	.	8.9µM*	.	14%	.
CCN1CC2=C(OC(N)=C(C#N)C2c2cccs2)/C(=C/c2cccs2)C1 (stereo not given)	32µM*	?	?	-17%	-8%	-22%
Cc1nc(SCC(=O)NC2CCS(=O)(=O)C2)c2c3c(sc2n1)CCC3 (stereo not given)	.	-12%	.	-2%	.	-17%
C/C(=N\Nc1ccccc1)c1cc2ccccc2oc1=O	-24%	?	35µM*	-12%	-8%	1%
CCC(=O)NC(c1ccco1)c1cc(Cl)c2c(c1O)NCCC2 (stereo not given)	.	56µM*	.	.	.	.
CN(C)c1ccc(C(CNS(=O)(=O)c2ccc(Br)cc2)N2CCCC2)cc1 (stereo not given)	35µM*	45µM*	18µM*	.	.	?
O=C(NCc1ccc2c(c1)OCO2)c1ccc2c(c1)OCO2	-15%	-17%	39%[12.7 µM]	.	-8%	24%
COc1ccc(/C=C/C(=O)c2cc(F)ccc2OC(=O)c2ccc(OC)c(OC)c2)cc1OC	?	-28%	56µM*	-13%	0%	33%
O=[N+]([O-])c1ccc2nc(SCc3ccccc3Cl)sc2c1	-38%	?	?	-6%	7%	-10%
C#CCOCCOCCOCCNc1nc(N2CCN(C(=O)[C@H](CCC(=O)O)n3cc(C(N)Cc4ccc(O)cc4)nn3)CC2)nc(N2CCN(C(=O)[C@H](CCCCN)n3cc(C(N)[C@H](C)CC)nn3)CC2)n1 (stereo not given in full)	79µM*	.	15%[12.7 µM]	.	-10%	.
O=C(NN=C1C2CC3CC1CC(Cl)(C3)C2)c1cccs1	-2%	-9%	-47%	.	-6%	24%
COc1ccc(CN2C(=O)c3cccnc3C2=O)cc1S(=O)(=O)NC1CCCCC1	79µM*	21%	6%	.	7%	32%
COc1ccc(CC(=O)NCC(c2cccs2)S(=O)(=O)c2ccc(Cl)cc2)cc1 (stereo not given)	?	18µM*	8.9µM*	.	.	10µM*
COc1ccc(OCC(=O)Nc2cc3c(cc2C(=O)O)OCCCO3)cc1	3%	-20%	14µM*	.	?	19%
COc1ccc(C(=O)/C=C/c2cccc(OCc3ccccc3)c2)cc1CSCC(=O)O	45µM*	50µM*	.	.	-20%	-31%
CC(=O)c1sc(NC(=O)c2c(F)cccc2F)nc1C	?	-18%	-25%[59 µM]	.	2%	21%
CCCCn1c(=O)c2ccccc2n2c(=S)[nH]nc12	?	3.5µM*	1.3µM*	.	?	-19%
O=C(/C=C/c1ccco1)Nc1nc(-c2ccccc2)cs1	?	-11%	?	-8%	-21%	-1%

Screening data from PubChem.
